Data as given in PubChem BioAssay AID1159580 (chemical genetic matrix, 2015).
Values joined by “and” are separate entries in the source; they are usually repeats but may differ in a detail not shown here. Equal values may be shown once. Among all 5,500 compounds or so, about 2,000 (36%) were called active. Inconclusive results (about 18%) are left out. Rule as the data show it: active = normalized growth mostly below about 0.91 (no sharp cut-off); inconclusive = no clear call, values can overlap the other calls; inactive = mostly above about 0.92. Some of the results follow.

Test: chemical genetic growth profiling, strain panel (AID 1159580);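 also: tested at 20 µM; growth read once vehicle control cultures reached saturation at 30 °C; 1 = growth at the plate median or of vehicle wells; lower values mean less growth of the strain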
Conditions: S. cerevisiae deletion strains, growth OD

Measured: normalized growth

Cc1cn([C@H]2C[C@H](N=[N+]=[N-])[C@@H](CO)O2)c(=O)[nH]c1=O
inactive: locus YAL013W, strain DEP1, stronger effect = lower value 1.01 | locus YAL021C, strain ccr4, stronger effect = lower value 0.993 | locus YAL026C, strain drs2, stronger effect = lower value 0.995 | locus YAL030W, strain snc1, stronger effect = lower value 1 | locus YBL061C, strain skt5, stronger effect = lower value 1 | locus YBR009C, strain hhf1, stronger effect = lower value 1.02 | locus YBR021W, strain FUR4, stronger effect = lower value 0.998 | locus YBR023C, strain chs3, stronger effect = lower value 1 | locus YBR171W, strain sec66, stronger effect = lower value 0.996 | locus YBR229C, strain ROT2, stronger effect = lower value 1.01 | locus YBR231C, strain swc5, stronger effect = lower value 1 | locus YBR279W, strain paf1, stronger effect = lower value 0.979 | locus YCL011C, strain gbp2, stronger effect = lower value 1.02 | locus YCL016C, strain dcc1, stronger effect = lower value 0.965 | locus YCL029C, strain bik1, stronger effect = lower value 1.01 | locus YCL069W, strain vba3, stronger effect = lower value 0.99 | locus YCR088W, strain abp1, stronger effect = lower value 0.995 | locus YDL005C, strain med2, stronger effect = lower value 1 | locus YDL035C, strain GPR1, stronger effect = lower value 1.01 | locus YDL040C, strain nat1, stronger effect = lower value 0.994 | locus YDL074C, strain BRE1, stronger effect = lower value 1.02 | locus YDL101C, strain DUN1, stronger effect = lower value 1.01 | locus YDL134C, strain PPH21, stronger effect = lower value 1 | locus YDL185W, strain tfp1, stronger effect = lower value 1.01 | locus YDL192W, strain arf1, stronger effect = lower value 1.01 | locus YDR001C, strain nth1, stronger effect = lower value 0.994 | locus YDR069C, strain doa4, stronger effect = lower value 1.01 | locus YDR101C, strain arx1, stronger effect = lower value 1.02 | locus YDR137W, strain rgp1, stronger effect = lower value 0.966 | locus YDR150W, strain NUM1, stronger effect = lower value 1 | locus YDR159W, strain sac3, stronger effect = lower value 0.971 | locus YDR162C, strain NBP2, stronger effect = lower value 1 | locus YDR195W, strain ref2 0.983 | locus YDR297W, strain sur2, stronger effect = lower value 1.02 | locus YDR318W, strain mcm21, stronger effect = lower value 1 | locus YDR334W, strain swr1, stronger effect = lower value 1.01 | locus YDR335W, strain msn5, stronger effect = lower value 0.984 | locus YDR388W, stronger effect = lower value 1 | locus YDR392W, strain spt3, stronger effect = lower value 0.924 | locus YDR502C, strain sam2, stronger effect = lower value 1.02 | locus YEL003W, strain gim4, stronger effect = lower value 1.01 | locus YEL037C, strain rad23, stronger effect = lower value 1 | locus YEL061C, strain CIN8 (second series), stronger effect = lower value 0.999 | locus YEL061C, strain CIN8, stronger effect = lower value 1 | locus YER015W, strain faa2, stronger effect = lower value 0.997 | locus YER016W, strain bim1, stronger effect = lower value 0.991 | locus YER110C, stronger effect = lower value 1.02 | locus YER111C, strain swi4, stronger effect = lower value 0.976 | locus YER155C, strain BEM2 (second series), stronger effect = lower value 1 | locus YER155C, strain BEM2, stronger effect = lower value 0.988 | locus YER167W, strain BCK2, stronger effect = lower value 0.998 | locus YFR010W, strain ubp6, stronger effect = lower value 1.01 | locus YGL078C, strain dbp3, stronger effect = lower value 1.01 | locus YGL086W, strain mad1, stronger effect = lower value 1 | locus YGL167C, strain pmr1, stronger effect = lower value 1 | locus YGL173C, strain kem1, stronger effect = lower value 1.01 | locus YGL227W, strain vid30, stronger effect = lower value 0.996 | locus YGL240W, strain doc1, stronger effect = lower value 1 | locus YGL248W, strain PDE1, stronger effect = lower value 1.01 | locus YGL253W, strain hxk2, stronger effect = lower value 0.981 | locus YGR078C, strain PAC10, stronger effect = lower value 1.01 | locus YGR135W, strain pre9, stronger effect = lower value 1.01 | locus YGR229C, strain SMI1, stronger effect = lower value 1.01 | locus YGR252W, strain gcn5, stronger effect = lower value 1.05 | locus YHR013C, strain ard1, stronger effect = lower value 0.969 | locus YHR027C, strain rpn1, stronger effect = lower value 1.03 | locus YHR030C, strain SLT2, stronger effect = lower value 1 and 0.984 | locus YHR079C, strain IRE1 (second series), stronger effect = lower value 0.998 | locus YHR079C, strain IRE1, stronger effect = lower value 0.966 | locus YHR094C, strain hxt1, stronger effect = lower value 1.01 | locus YHR129C, strain ARP1, stronger effect = lower value 1 | locus YHR142W, strain chs7, stronger effect = lower value 0.972 | locus YHR200W, strain rpn10, stronger effect = lower value 1.01 | locus YIL066C, strain RNR3, stronger effect = lower value 1.01 | locus YIL073C, strain SPO22, stronger effect = lower value 1.05 | locus YIL125W, strain kgd1, stronger effect = lower value 1.01 | locus YIR030C, strain dcg1, stronger effect = lower value 1 | locus YJL092W, strain hpr5, stronger effect = lower value 1.01 | locus YJL095W, strain BCK1 (second series), stronger effect = lower value 1.01 | locus YJL095W, strain BCK1, stronger effect = lower value 1.01 and 0.973 | locus YJL115W, strain asf1, stronger effect = lower value 1 | locus YJL129C, strain trk1, stronger effect = lower value 0.948 | locus YJL134W, strain LCB3, stronger effect = lower value 0.999 | locus YJL154C, strain vps35, stronger effect = lower value 0.998 | locus YJL164C, strain tpk1, stronger effect = lower value 0.981 | locus YJL166W, strain qcr8, stronger effect = lower value 1.03 | locus YJL168C, strain set2, stronger effect = lower value 0.999 | locus YJL187C, strain SWE1 (second series), stronger effect = lower value 1.01 | locus YJL187C, strain SWE1, stronger effect = lower value 1.01 | locus YJR043C, strain POL32, stronger effect = lower value 1.02
